# Test results taken from the supplement of paper PMC8728848.
# Shown is part of a subset that was picked to be rich in the strongest signals.
# Tests used:
# Assay in all cases: glycan array binding signal (z-score within array); higher = stronger binding
# Conditions in all cases: glycan notation: IUPAC condensed, linker removed; mutation: D57L
# [1] = biological target: GlcNAc(b1-3)Gal(b1-4)GlcNAc(b1-2)Man(a1-3)[GlcNAc(b1-3)Gal(b1-4)GlcNAc(b1-2)Man(a1-6)]Man(b1-4)GlcNAc(b1-4)GlcNAc
# Outline: (§1)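 Arrays were curated from the Consortium for Functional Glycomics database, 3228 in total, and kept only where the protein sequence was available. Binding is expressed as a within-array Z-score. This score was averaged across arrays of the same protein sequence at different concentrations or buffers and across linkers, and negative values can be read as non-binding.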
# [2] = biological target: GlcNAc(b1-3)Gal(b1-4)GlcNAc(b1-3)Gal(b1-4)GlcNAc(b1-3)Gal(b1-4)GlcNAc(b1-3)Gal(b1-4)GlcNAc(b1-2)Man(a1-3)[GlcNAc(b1-3)Gal(b1-4)GlcNAc(b1-3)Gal(b1-4)GlcNAc(b1-3)Gal(b1-4)GlcNAc(b1-3)Gal(b1-4)GlcNAc(b1-2)Man(a1-6)]Man(b1-4)GlcNAc(b1-4)[Fuc(a1-6)]GlcNAc
# Outline: as §1
# [3] = biological target: GlcNAc(b1-3)Gal(b1-4)GlcNAc(b1-3)GalNAc
# Outline: as §1
# [4] = biological target: GlcNAc(b1-3)Man
# Outline: as §1
# [5] = biological target: GlcNAc(b1-4)Gal(b1-4)GlcNAc
# Outline: as §1
# [6] = biological target: Kdn(a2-6)Gal(b1-4)GlcNAc
# Outline: as §1
# [7] = biological target: Man(a1-2)Man(a1-3)Man
# Outline: as §1
# [8] = biological target: Man(a1-3)[Man(a1-6)]Man
# Outline: as §1
# [9] = biological target: Man(a1-3)[Man(a1-6)]Man(a1-6)[Man(a1-3)]Man
# Outline: as §1
# [10] = biological target: Man(a1-3)[Man(a1-6)]Man(b1-4)GlcNAc(b1-4)GlcNAc
# Outline: as §1
# [11] = biological target: Neu5Ac(a2-3)Gal(b1-3)GalNAc(b1-4)[Neu5Ac(a2-3)]Gal(b1-4)Glc
# Outline: as §1
# [12] = biological target: Neu5Ac(a2-3)Gal(b1-3)GlcNAc(b1-2)Man
# Outline: as §1
# [13] = biological target: Neu5Ac(a2-3)Gal(b1-3)GlcNAc(b1-2)Man(a1-3)[GlcNAc(b1-4)][Neu5Ac(a2-3)Gal(b1-3)GlcNAc(b1-2)Man(a1-6)]Man(b1-4)GlcNAc(b1-4)GlcNAc
# Outline: as §1
# [14] = biological target: Neu5Ac(a2-3)Gal(b1-3)GlcNAc(b1-6)GalNAc
# Outline: as §1
# [15] = biological target: Neu5Ac(a2-3)Gal(b1-3)GlcNAc6S
# Outline: as §1
# [16] = biological target: Neu5Ac(a2-3)Gal(b1-4)GlcNAc(b1-2)Man
# Outline: as §1
# [17] = biological target: Neu5Ac(a2-3)Gal(b1-4)GlcNAc(b1-3)Gal(b1-4)GlcNAc
# Outline: as §1
# [18] = biological target: Neu5Ac(a2-3)Gal(b1-4)GlcNAc(b1-3)Gal(b1-4)GlcNAc(b1-2)Man(a1-3)[Neu5Ac(a2-3)Gal(b1-4)GlcNAc(b1-3)Gal(b1-4)GlcNAc(b1-2)Man(a1-6)]Man(b1-4)GlcNAc(b1-4)GlcNAc
# Outline: as §1
# [19] = biological target: Neu5Ac(a2-3)Gal(b1-4)GlcNAc(b1-3)Gal(b1-4)GlcNAc(b1-3)Gal(b1-4)GlcNAc(b1-2)Man(a1-3)[Neu5Ac(a2-3)Gal(b1-4)GlcNAc(b1-3)Gal(b1-4)GlcNAc(b1-3)Gal(b1-4)GlcNAc(b1-2)Man(a1-6)]GalNAc
# Outline: as §1
# [20] = biological target: Neu5Ac(a2-3)Gal(b1-4)GlcNAc(b1-6)[Gal(b1-3)]GalNAc
# Outline: as §1
# [21] = biological target: Neu5Ac(a2-3)Gal(b1-4)[Fuc(a1-3)]GlcNAc(b1-6)[Neu5Ac(a2-3)Gal(b1-3)]GalNAc
# Outline: as §1
# [22] = biological target: Neu5Ac(a2-3)GalNAc
# Outline: as §1
# [23] = biological target: Neu5Ac(a2-6)Gal(b1-4)GlcNAc(b1-3)[Neu5Ac(a2-6)Gal(b1-4)GlcNAc(b1-6)]GalNAc
# Outline: as §1
# [24] = biological target: Neu5Ac(a2-6)Gal(b1-4)GlcNAc6S
# Outline: as §1
# [25] = biological target: Neu5Ac(a2-6)GalNAc(b1-4)GlcNAc
# Outline: as §1
# [26] = biological target: Neu5Ac(a2-8)Neu5Ac(a2-3)Gal(b1-3)GalNAc(b1-4)[Neu5Ac(a2-3)]Gal(b1-4)Glc
# Outline: as §1
# [27] = biological target: Neu5Ac9Ac(a2-3)Gal(b1-4)GlcNAc
# Outline: as §1
# [28] = biological target: Neu5Gc(a2-6)Gal(b1-4)GlcNAc
# Outline: as §1
# [29] = biological target: Neu5Gc(a2-8)Neu5Gc(a2-3)Gal(b1-4)GlcNAc(b1-3)Gal(b1-4)GlcNAc
# Outline: as §1
binder,measurement,setting,value
PNGase F (Flavobacterium meningosepticum) (protein) GIPAPADNTVNIKTFDKVKNAFGDGLSQSAEGTFTFPADVTAVKTIKMFIKNECPNKTCLEWDRYANVYVKNKTTGEWYEIGRFITPYWVGTEKLPRGLEIDVTDFKSLLSGNTELKIYTETWLAKGREYSVDFDIVYGTPDYKYSAVVPVVQYNKSSIDGVPYGKAHTLALKKNIQLPTNTEKAYLRTTISGWGHAKPYDAGSRGCAEWCFRTHTIAINNSNTFQHQLGALGCSANPINNQSPGNWTPDRAGWCPGMAVPTRIDVLNNSLIGSTFSYEYKFQNWTNNGTNGDAFYAISSFVIAKSNTPISAPVVTNLDPHHHHHH,glycan array binding signal (z-score),[1],0.239
same,glycan array binding signal (z-score),[2],0.677
same,glycan array binding signal (z-score),[3],0.274
same,glycan array binding signal (z-score),[4],2.62
same,glycan array binding signal (z-score),[5],-0.997
same,glycan array binding signal (z-score),[6],0.05
same,glycan array binding signal (z-score),[7],-1.18
same,glycan array binding signal (z-score),[8],0.446
same,glycan array binding signal (z-score),[9],3.32
same,glycan array binding signal (z-score),[10],0.156
same,glycan array binding signal (z-score),[11],0.797
same,glycan array binding signal (z-score),[12],-0.518
same,glycan array binding signal (z-score),[13],0.012
same,glycan array binding signal (z-score),[14],0.237
same,glycan array binding signal (z-score),[15],1.09
same,glycan array binding signal (z-score),[16],3.1
same,glycan array binding signal (z-score),[17],-0.525
same,glycan array binding signal (z-score),[18],0.19
same,glycan array binding signal (z-score),[19],0.914
same,glycan array binding signal (z-score),[20],2.77
same,glycan array binding signal (z-score),[21],0.57
same,glycan array binding signal (z-score),[22],1.19
same,glycan array binding signal (z-score),[23],-0.712
same,glycan array binding signal (z-score),[24],0.924
same,glycan array binding signal (z-score),[25],-1
same,glycan array binding signal (z-score),[26],-0.06
same,glycan array binding signal (z-score),[27],-1.04
same,glycan array binding signal (z-score),[28],0.069
same,glycan array binding signal (z-score),[29],-0.629
